# Sampled rows, rich in hits. Any-hit rate of the full collection: about 7.3%.
# HCMV inh – qHTS Assay for inhibitors of the human cytomegalovirus (HCMV); HFF cells, HCMV-luciferase reporter, 72 h; stronger effect = lower value; activity change, negative = inhibition, % at 57.5 µM; actives 4.5% (n = 410,000); AID 1259415, 2018; in the data active = activity change below about -60%; inconclusive = no clear call, values can overlap the other calls; inactive = above about -39%
#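 Cell-based, HFFs, 1000 cells/well, 16 h 37C; cpds in DMSO + HCMV-luc, MOI 1 PFU/cell; 72 h 37C; OneGlo luminescence after 5 min RT; norm. to buffer vs Salinomycin 10uM.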
# VACV Venus inh – qHTS for Stage-Specific Inhibitors of Vaccinia Orthopoxvirus: Venus Reporter Primary qHTS | Vaccinia virus Venus reporter expression, fluorescence | Potency, µM (top dose mostly 36.5 µM), for the others: at the top dose activity change, negative = inhibition, actives largely listed as inhibitors | actives 0.46% (n = 330,000); calls by dose curve; tested in A549 cells; note: potency is the fitted concentration of half-maximal effect; nearly all actives have a fitted effect of over 30% in size
# HCV inh – qHTS Assay for Inhibitors of Hepatitis C Virus (HCV) | Huh7.5.1 HCVcc-Cre infection, luciferase reporter, 44 h | Potency, µM (highest dose often 41.8 µM), inactives show at the highest dose activity change, negative = inhibition, actives largely listed as inhibitors | actives 3.4% (n = 340,000); active = well fitted inhibition curve with a large enough effect; inconclusive = small, poorly fitted or top-dose-only effect, or another doubt; inactive = no such curve, though single readings can be large or run the other way; note: potency is the fitted concentration of half-maximal effect
#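 Reporter virus HCVcc-Cre (~0.5 moi) infects cells exposed to compound; seeding density 1,000 cells/well with 4 h settling beforehand. Luminescence, 15 sec read, taken 44 h post-infection following a 15 min RT substrate incubation.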
# VACV mCherry inh – qHTS for Stage-Specific Inhibitors of Vaccinia Orthopoxvirus: mCherry Reporter Primary qHTS | Vaccinia virus mCherry reporter infection, fluorescence | Potency, µM (highest dose often 36.5 µM), without a hit: top-dose activity change, negative = inhibition, usual class: inhibitors | actives 0.63% (n = 310,000); calls by dose curve; tested in A549 cells; note: potency is the fitted concentration of half-maximal effect; nearly all actives have a fitted effect of over 35% in size
# FMDV inh – High Throughput Screening for Foot and Mouth Disease Virus Antivirals. actives 1.2% (n = 410,000). Potency, µM (highest dose often 57.9 µM), inactives show at the top dose activity change, negative = inhibition, hits mostly inhibitors. FMDV antiviral cell-based qHTS; calls by dose curve; tested in HEK293T cells; note: read-out not given here; potency is the fitted concentration of half-maximal effect; nearly all actives have a fitted effect of over 45% in size
# * hit, by the source's call; i = inactive; ? = inconclusive; . = not tested or not shown; ! = repeats disagree; [ ] = remark or other dose. % is set by controls: 0 for no effect and ±100 for the full control effect.
SMILES,HCMV inh,VACV Venus inh,HCV inh,VACV mCherry inh,FMDV inh
Cc1ccc2c(Cl)cc(Cl)c(O)c2n1,-74.7*,?,?,?,10µM*!
CC1(C(=O)NS(=O)(=O)C2CC2)CCCN(C(=O)c2cccs2)C1 (configuration not stated),-60.9*,11.4%,.,36.6%,3.9%
Nc1nnc(SCc2ccc(F)cc2)s1,-14.1,.,10.1%,.,26.2%
COC(=O)C1CCN(C(c2ccccc2Cl)c2sc3nc(-c4ccco4)nn3c2O)CC1 (configuration not stated),10.1,-15.2%,.,-16.1%,-6.0%
CCOc1ccc(N(CC(=O)Nc2ccc3c(c2)OCCO3)S(=O)(=O)c2c(C)noc2C)cc1,-20.9,-9.0%,-11.8%,i,-11.9%
O=C(N/N=C/c1cc([N+](=O)[O-])ccc1O)Nc1ccccc1,6.1,-20.7%,-2.1%,?,3.4%
O=C(CSc1nnc(CNc2ccc(F)cc2)o1)N1CCN(C(=O)c2ccco2)CC1,3.1,0.0%,16.0%,i,.
CC1CCCN(CCCNC(=O)c2ccc3c(c2)N(Cc2ccccc2F)C(=O)c2ccccc2S3(=O)=O)C1 (configuration not stated),-70.2*!,-26.3%,10µM*,?,2.9%
O=c1nc(/C=C/c2cc([N+](=O)[O-])ccc2Cl)cc(C(F)(F)F)[nH]1,-68.4*,.,-4.0%,.,0.0%
O=c1c2ccccc2n(Cc2ccccc2F)c(=O)n1-c1cccc(F)c1,?,-10.4%,.,-13.2%,-23.7%
CS(=O)(=O)N1CCN(c2ccnc3cc(Cl)ccc23)CC1,-2.7,-14.5%,3.8%,i,-14.5%
CC(=O)NC12CC3CC(C)(C1)CC(NC(C)=O)(C3)C2,-68.6*,-16.6%,.,i,11.9%
O=C(O)c1ccccc1C(=O)Nc1ccc(Oc2ccccc2)cc1,-16.1,-3.9%,-0.5%,-19.5%,21.2%
Cc1cn2c(=O)cc(COC(=O)c3cccc(NC(=O)C(C)Oc4ccccc4)c3)nc2s1 (configuration not stated),-64.4*,-14.7%,.,i,5.9%
N#Cc1ccc(CN2C(=O)c3ccccc3Sc3ccc(C(=O)OCc4ccco4)cc32)cc1,20.4,-1.1%,.,-15.5%,-18.2%
Cc1ccc(NC(=O)CSc2nnc(CCNC(=O)OC(C)(C)C)o2)c(C)c1,0.3,.,-0.5%,.,-18.9%
COc1cccc(-n2c(=O)c3c(C)c(C)sc3n(CC(=O)Nc3ccccc3OC)c2=O)c1,-2.0,-6.1%,.,0.4%,-9.3%
O=C(Cc1ccc(F)cc1)NC(Cc1c[nH]c2ccccc12)C(=O)O (configuration not stated),-62.3*,-2.0%,9.3%,-6.1%,17.2%
O=C(c1ccc(S(=O)(=O)NCC2CCCO2)cc1)N1CCN(c2cccc(Cl)c2)CC1 (configuration not stated),-70.1*,.,11.2µM*,.,?
CCN(CC)c1ccc(/C=N/Nc2nc3ccccc3[nH]2)cc1,.,.,12.6µM*,.,-44.0%
Cn1c(N)c(C(=O)COC(=O)c2ccccc2C(=O)c2ccc(Cl)c([N+](=O)[O-])c2)c(=O)n(C)c1=O,.,?,11.2µM*,?,?
Nc1nc(Nc2ccccc2)sc1C(=O)c1ccccc1,-88.3*,28.2µM*,?,?,53.1%
COc1cccc(/C=C/C(=O)c2ccc[nH]2)c1,-86.7*,?,-21.8%,?,28.7%
COc1ccc(C(=O)CSc2nnc(Cn3cnc4ccccc43)o2)cc1,?,.,2.24µM*,.,?
COc1ccc(N2CCN(C(=O)c3ccc4c(c3)NC(=O)C(CSCc3ccccc3F)N4)CC2)cc1 (configuration not stated),-9.1,-3.2%,.,-5.6%,-8.5%
SMILES,HCMV inh,VACV Venus inh,HCV inh,VACV mCherry inh,FMDV inh
CCc1ccc2oc(-c3cccc(NC(=O)c4ccc(N5CCC(C)CC5)c([N+](=O)[O-])c4)c3)nc2c1,2.2,11.7%,.,-11.2%,-8.8%
CCCC1(c2ccccc2)NC(=O)N(CC(=O)Nc2sc(-c3ccccc3)cc2C(=O)OCC)C1=O (configuration not stated),-61.8*,-1.4%,-13.5%,i,13.9%
CCOC(=O)C1CCCN(C(=O)c2cc(COc3ccc(C)nc3)on2)C1 (configuration not stated),58.3,-21.3%,8.91µM*,-20.0%,-4.3%
Nc1ccn([C@@H]2O[C@H](CO)[C@@H](O)C2O)c(=O)n1 (some centres not stated),-96.9*,-26.8%,?,0.447µM*,-23.5%
N#Cc1ccccc1Cn1cc(/C=N/Nc2ccc([N+](=O)[O-])cn2)c2ccccc21,-29.3,1.0%,2.51µM*,-5.2%,-25.5%
CC(C)CC(N)c1csc(Nc2cnccn2)n1 (configuration not stated),80.4,10µM*,.,11.2µM*,7.3%
O=C(NCc1ccccc1Cl)[C@@H]1[C@@H](CO)[C@@H]2Cn3c(cccc3=O)[C@@H]2N1C(=O)C1CCC1,2.7,.,.,.,.
CCC(=O)N1CCc2cc(Br)cc(S(=O)(=O)N3CCCC(C(=O)Nc4cccc(Cl)c4C)C3)c21 (configuration not stated),-4.3,-12.2%,.,i,-24.1%
O=C(Nc1ccc(F)c(Cl)c1)N1CCC(CN2CCOCC2)CC1,-11.1,-14.3%,.,-14.0%,17.6%
Cc1sc2nc(C3CC3)nc(SCC(=O)NCc3ccco3)c2c1C,7.0,-25.2%,1.8%,-4.4%,.
CC(=O)Nc1ccc(OS(=O)(=O)c2ccc([N+](=O)[O-])cc2)cc1,-62.2*,.,-6.4%,.,3.4%
COc1ccc(C(=O)NCc2oc(-c3ccccc3)cc2C(=O)O)cc1,-85.9*,-4.7%,10.4%,-21.6%[1.46 µM],7.1%
COc1ccc(CNC(=O)c2ccc3c(c2)N(Cc2ccc(C)cc2)CCS3)cc1,-9.5,-6.9%,.,-10.0%,27.8%
COc1ccc(C2=NS(=O)(=O)N(C)C(C(=O)Nc3ccc(OC)c(OC)c3)=C2)cc1,?,-9.3%,?,i,?
CCOC(=O)/C=C/c1ccc2c(c1)S(=O)(=O)N(C1CCCC1)[C@H]2CC(=O)OCC,.,-25.3%,.,-5.8%,.
Cn1c(=O)oc2cc(NC(=O)CCl)ccc21,-105.5*,.,?,.,?
COc1ccc(N2C3=C(CC4=C2CC(C)(C)CC4=O)C(=O)CC(C)(C)C3)cc1,-98.8*,-25.7%,?,?,.
COCCCNC(=O)c1c(N)n(-c2ccccc2)c2nc3ccccc3nc12,-23.9,-9.9%,12.6µM*,-29.8%,-22.8%
O=c1c2c(-c3ccccc3)csc2ncn1/N=C/c1cccc([N+](=O)[O-])c1O,-39.5,-20.4%,-13.6%,-26.8%,-5.2%
COc1ccc(NC(=S)NCCC(c2ccccc2)c2ccccc2)c(OC)c1,-60.4*,?,?,?,-14.5%
O=[N+]([O-])c1cc(CN2CCCC2)c2cccnc2c1O,.,-7.6%,10.9%,-15.6%,-1.4%
CCOC(=O)N=Nc1c2ccccc2c2nc3no[nH]c3nc12,-100.1*,0.501µM*,0.562µM*,0.501µM*,2µM*
Cc1ccc(S(=O)(=O)NC23CC4CC(CC(C4)C2)C3)cc1,-33.1,.,?,.,42.3%

# Source: PubChem BioAssay (National Center for Advancing Translational Sciences (NCATS))
